# Assay results reported in the supplement of paper PMC4466140.
# How the values were obtained:
# Assay in all cases: SPOT peptide array binding signal intensity (averaged, normalized) (arbitrary units (background-subtracted, floor 0; scale differs between SH3 domains)); higher = stronger binding of the SH3 domain to the peptide
# [1] = target: SpBzz1-D2
# Procedure, shortened: (§1)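 GST-SH3 fusions from four yeast species, purified on glutathione Sepharose, were incubated at 10 μg/ml overnight at 4°C on membranes of synthetic 15-mer peptides in which cysteines were replaced with serines. Binding signal is the normalized, background-subtracted spot intensity averaged over replicates, in domain-specific arbitrary units.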
# [2] = target: SpCyk3
# Procedure, shortened: as §1
# [3] = target: SpHof1
# Procedure, shortened: as §1
# [4] = target: SpHof1-2
# Procedure, shortened: as §1
# [5] = target: SpHof1-3
# Procedure, shortened: as §1
# [6] = target: SpHse1
# Procedure, shortened: as §1
# [7] = target: SpLsb1
# Procedure, shortened: as §1
# [8] = target: SpLsb4
# Procedure, shortened: as §1
# [9] = target: SpMyo1
# Procedure, shortened: as §1
# [10] = target: SpNbp2
# Procedure, shortened: as §1
# [11] = target: SpPex13
# Procedure, shortened: as §1
# [12] = target: SpRvs167
# Procedure, shortened: as §1
# [13] = target: SpSla1-D1-D2
# Procedure, shortened: as §1
# [14] = target: SpSla1-D3
# Procedure, shortened: as §1
# [15] = target: AgAbp1
# Procedure, shortened: as §1
# [16] = target: AgBbc1
# Procedure, shortened: as §1
# [17] = target: AgBem1-D1
# Procedure, shortened: as §1
# [18] = target: AgBzz1-D1
# Procedure, shortened: as §1
# [19] = target: AgBzz1-D2
# Procedure, shortened: as §1
# [20] = target: AgCyk3
# Procedure, shortened: as §1
# [21] = target: AgFus1
# Procedure, shortened: as §1
# [22] = target: AgHof1
# Procedure, shortened: as §1
# [23] = target: AgHse1
# Procedure, shortened: as §1
# [24] = target: AgLsb1
# Procedure, shortened: as §1
# [25] = target: AgLsb4
# Procedure, shortened: as §1
# [26] = target: AgMyo5
# Procedure, shortened: as §1
# [27] = target: AgNbp2
# Procedure, shortened: as §1
# [28] = target: AgRvs167
# Procedure, shortened: as §1
# [29] = target: AgSho1
# Procedure, shortened: as §1
# [30] = target: AgSla1-D1-D2
# Procedure, shortened: as §1
# [31] = target: AgSla1-D3
# Procedure, shortened: as §1
# [32] = target: CaAbp1-D1
# Procedure, shortened: as §1
# [33] = target: CaAbp1-D2
# Procedure, shortened: as §1
# [34] = target: CaBbc1
# Procedure, shortened: as §1
# [35] = target: CaBem1-D1
# Procedure, shortened: as §1
# [36] = target: CaBzz1-D1
# Procedure, shortened: as §1
# [37] = target: CaBzz1-D2
# Procedure, shortened: as §1
# [38] = target: CaCyk3
# Procedure, shortened: as §1
# [39] = target: CaFus1
# Procedure, shortened: as §1
# [40] = target: CaHof1
# Procedure, shortened: as §1
# [41] = target: CaHse1
# Procedure, shortened: as §1
# [42] = target: CaLsb1
# Procedure, shortened: as §1
# [43] = target: CaLsb4
# Procedure, shortened: as §1
# [44] = target: CaMyo5
# Procedure, shortened: as §1
# [45] = target: CaNbp2
# Procedure, shortened: as §1
# [46] = target: CaRvs167
# Procedure, shortened: as §1
# [47] = target: CaRvs167-3
# Procedure, shortened: as §1
# [48] = target: CaSho1
# Procedure, shortened: as §1
# [49] = target: CaSla1-D1-D2
# Procedure, shortened: as §1
# [50] = target: CaSla1-D3
# Procedure, shortened: as §1
# [51] = target: ScAbp1
# Procedure, shortened: as §1
# [52] = target: ScBbc1
# Procedure, shortened: as §1
# [53] = target: ScBem1-D1
# Procedure, shortened: as §1
# [54] = target: ScBzz1-D1
# Procedure, shortened: as §1
# [55] = target: ScBzz1-D2
# Procedure, shortened: as §1
# [56] = target: ScCyk3
# Procedure, shortened: as §1
# [57] = target: ScFus1
# Procedure, shortened: as §1
# [58] = target: ScHof1
# Procedure, shortened: as §1
# [59] = target: ScHse1
# Procedure, shortened: as §1
# [60] = target: ScLsb1
# Procedure, shortened: as §1
# [61] = target: ScLsb2
# Procedure, shortened: as §1
# [62] = target: ScLsb3
# Procedure, shortened: as §1
# [63] = target: ScLsb4
# Procedure, shortened: as §1
# [64] = target: ScMyo3
# Procedure, shortened: as §1
# [65] = target: ScMyo5
# Procedure, shortened: as §1
# [66] = target: ScNbp2
# Procedure, shortened: as §1
# [67] = target: ScPex13
# Procedure, shortened: as §1
# [68] = target: ScRvs167
# Procedure, shortened: as §1
# [69] = target: ScSho1
# Procedure, shortened: as §1
# [70] = target: ScSla1-D1-D2
# Procedure, shortened: as §1
# [71] = target: ScSla1-D3
# Procedure, shortened: as §1
# [72] = target: SpAbp1-D1
# Procedure, shortened: as §1
# [73] = target: SpBbc1
# Procedure, shortened: as §1
# [74] = target: SpBzz1-D1
# Procedure, shortened: as §1
binder,measurement,setting,value
ERPKRRAPPPVPKKP,SPOT peptide array binding signal intensity,[1],40.2
same,SPOT peptide array binding signal intensity,[2],1
same,SPOT peptide array binding signal intensity,[3],112
same,SPOT peptide array binding signal intensity,[4],12
same,SPOT peptide array binding signal intensity,[5],122
same,SPOT peptide array binding signal intensity,[6],43.2
same,SPOT peptide array binding signal intensity,[7],302
same,SPOT peptide array binding signal intensity,[8],489
same,SPOT peptide array binding signal intensity,[9],1100
same,SPOT peptide array binding signal intensity,[10],10
same,SPOT peptide array binding signal intensity,[11],15
same,SPOT peptide array binding signal intensity,[12],175
same,SPOT peptide array binding signal intensity,[13],215
same,SPOT peptide array binding signal intensity,[14],≤ 0
APERAVPILPPRNNV,SPOT peptide array binding signal intensity,[15],7.5
same,SPOT peptide array binding signal intensity,[16],160
same,SPOT peptide array binding signal intensity,[17],47.5
same,SPOT peptide array binding signal intensity,[18],84.5
same,SPOT peptide array binding signal intensity,[19],10.5
same,SPOT peptide array binding signal intensity,[20],9
same,SPOT peptide array binding signal intensity,[21],≤ 0
same,SPOT peptide array binding signal intensity,[22],11.5
same,SPOT peptide array binding signal intensity,[23],24.5
same,SPOT peptide array binding signal intensity,[24],109
same,SPOT peptide array binding signal intensity,[25],2180
same,SPOT peptide array binding signal intensity,[26],≤ 0
same,SPOT peptide array binding signal intensity,[27],≤ 0
same,SPOT peptide array binding signal intensity,[28],87.8
same,SPOT peptide array binding signal intensity,[29],≤ 0
same,SPOT peptide array binding signal intensity,[30],≤ 0
same,SPOT peptide array binding signal intensity,[31],0.5
same,SPOT peptide array binding signal intensity,[32],11
same,SPOT peptide array binding signal intensity,[33],14
same,SPOT peptide array binding signal intensity,[34],418
same,SPOT peptide array binding signal intensity,[35],2
same,SPOT peptide array binding signal intensity,[36],≤ 0
same,SPOT peptide array binding signal intensity,[37],28.5
same,SPOT peptide array binding signal intensity,[38],42.5
same,SPOT peptide array binding signal intensity,[39],24
same,SPOT peptide array binding signal intensity,[40],3.5
same,SPOT peptide array binding signal intensity,[41],7.25
same,SPOT peptide array binding signal intensity,[42],≤ 0
same,SPOT peptide array binding signal intensity,[43],2970
same,SPOT peptide array binding signal intensity,[44],≤ 0
same,SPOT peptide array binding signal intensity,[45],25
same,SPOT peptide array binding signal intensity,[46],414
same,SPOT peptide array binding signal intensity,[47],≤ 0
same,SPOT peptide array binding signal intensity,[48],4
same,SPOT peptide array binding signal intensity,[49],1
same,SPOT peptide array binding signal intensity,[50],≤ 0
same,SPOT peptide array binding signal intensity,[51],1.5
same,SPOT peptide array binding signal intensity,[52],4.25
same,SPOT peptide array binding signal intensity,[53],≤ 0
same,SPOT peptide array binding signal intensity,[54],2.5
same,SPOT peptide array binding signal intensity,[55],≤ 0
same,SPOT peptide array binding signal intensity,[56],5
same,SPOT peptide array binding signal intensity,[57],≤ 0
same,SPOT peptide array binding signal intensity,[58],32.5
same,SPOT peptide array binding signal intensity,[59],≤ 0
same,SPOT peptide array binding signal intensity,[60],80.2
same,SPOT peptide array binding signal intensity,[61],18
same,SPOT peptide array binding signal intensity,[62],4520
same,SPOT peptide array binding signal intensity,[63],1710
same,SPOT peptide array binding signal intensity,[64],33.5
same,SPOT peptide array binding signal intensity,[65],2.75
same,SPOT peptide array binding signal intensity,[66],6
same,SPOT peptide array binding signal intensity,[67],789
same,SPOT peptide array binding signal intensity,[68],966
same,SPOT peptide array binding signal intensity,[69],91.5
same,SPOT peptide array binding signal intensity,[70],34.5
same,SPOT peptide array binding signal intensity,[71],1
same,SPOT peptide array binding signal intensity,[72],5.5
same,SPOT peptide array binding signal intensity,[73],0.5
same,SPOT peptide array binding signal intensity,[74],81
same,SPOT peptide array binding signal intensity,[1],≤ 0
same,SPOT peptide array binding signal intensity,[2],13
same,SPOT peptide array binding signal intensity,[3],3
same,SPOT peptide array binding signal intensity,[4],8
same,SPOT peptide array binding signal intensity,[5],20.8
same,SPOT peptide array binding signal intensity,[6],2.5
same,SPOT peptide array binding signal intensity,[7],83.8
same,SPOT peptide array binding signal intensity,[8],3550
same,SPOT peptide array binding signal intensity,[9],926
same,SPOT peptide array binding signal intensity,[10],≤ 0
same,SPOT peptide array binding signal intensity,[11],2
same,SPOT peptide array binding signal intensity,[12],1250
same,SPOT peptide array binding signal intensity,[13],≤ 0
same,SPOT peptide array binding signal intensity,[14],≤ 0
